Compound activity deposited in PubChem BioAssay by National Center for Advancing Translational Sciences (NCATS).
LmPK inhibitor: inhibitors of Leishmania mexicana pyruvate kinase. Q27686. Potency, µM (highest dose often 57.5 µM), usual class: inhibitors. purified LmPK, Kinase-Glo ATP luminescence, 1 h. AID 1721. 290,000 compounds, 0.37% hits
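Pyruvate kinase activity monitored as ATP production (luciferase luminescence). Conditions: 0.1 nM enzyme, 0.5 mM PEP, 0.1 mM ADP, 1 h, RT; normalized against uninhibited and no-enzyme wells.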
Shiga inhibitor: Shiga toxin inhibition; AID 2315; inhibition, % at 38.7 µM; Vero cells, Shiga toxin protein synthesis inhibition reporter; 290,000 compounds, 9.2% hits; in the data active = inhibition mostly above about 28%, no sharp cut-off; inactive = mostly below about 43%
Tb PYK inh: T. brucei pyruvate kinase inhibition; Potency, µM (top dose mostly 76.8 µM), usual class: inhibitors; TbPYK enzyme, Kinase-Glo Plus ATP luminescence, 45 min; Q57TT1; 410,000 compounds, 0.12% hits; note: nearly all actives have a fitted effect of over 50% in size
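Enzyme and substrate buffer are dispensed first and compound is pin-transferred. ADP at 130 uM final then starts the reaction, which runs 45 min at room temperature. Detection reagent is added for 10 min before luminescence is imaged.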
FBPA Giardia inh: Giardia lamblia aldolase inhibition; 290,000 compounds, 0.71% hits; purified Giardia FBPA; AID 2451; Potency, µM (doses to about 59.6 µM), hits mostly inhibitors; A8B2U2; note: nearly all actives have a fitted effect of over 55% in size
Target sequence (A8B2U2 whole entry, looked up): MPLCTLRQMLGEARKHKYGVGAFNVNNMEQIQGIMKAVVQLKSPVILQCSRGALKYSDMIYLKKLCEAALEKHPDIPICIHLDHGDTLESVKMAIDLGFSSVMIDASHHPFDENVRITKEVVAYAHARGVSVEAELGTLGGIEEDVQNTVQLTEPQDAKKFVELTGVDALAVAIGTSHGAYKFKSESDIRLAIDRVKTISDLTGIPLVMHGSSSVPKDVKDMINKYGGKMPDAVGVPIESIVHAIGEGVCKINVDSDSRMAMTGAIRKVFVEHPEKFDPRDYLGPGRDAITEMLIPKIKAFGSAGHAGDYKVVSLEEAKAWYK
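Giardia FBPA (40 nM reagent) was preincubated 10 min at RT with compound (up to 57.5 uM final), then substrate plus GAPDH/TPI/NAD/arsenate coupling system with diaphorase/resazurin was added; resorufin fluorescence (525/598 nm) was read after 20 min.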
RE007 growth inh: less growth of the S. pombe RE007 Vpr strain. S. pombe RE007 Vpr strain, BacTiter-Glo ATP luminescence, 24 h. Potency, µM (doses to about 92.2 µM), most hits filed as inhibitors. 360,000 compounds, 0.21% hits. AID 651644; active = well fitted falling curve with a large enough effect; inconclusive = small, poorly fitted or top-dose-only effect; inactive = no such curve, though single readings can be large or run the other way; note: nearly all actives have a fitted effect of over 50% in size
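Fission yeast RE007 carrying one integrated HIV-1 vpr copy, seeded at OD 0.01 in PMG+AL medium with 23 nL pinned compound. Grown 24 h at 30 degrees; viability read by BacTiter-Glo luminescence after 5 min.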
CHX counter: affects cycloheximide protein synthesis inhibition readout, counter-screen. cell reporter, cycloheximide protein synthesis inhibition counterscreen. max response, %. 300,000 compounds, 12% hits; in the data active = max response mostly above about 13%, no sharp cut-off; inactive = mostly below about 14%; note: read at 38.3 µM for the half of the compounds with a filed dose
Hits are given with their value; – = inactive; ? = inconclusive; · = no result shown; + = active, no number; [ ] = remark or other dose. Only a selection was taken, and hits are over-represented in it overall. Unless noted, calls come from the whole dose curve; as a rule, active = well fitted curve in the direction sought with a large enough effect; inconclusive = small, poorly fitted or top-dose-only effect, or another doubt; inactive = no such curve, though single readings can be large; an effect the other way counts as inactive or inconclusive.

SMILES	LmPK inhibitor	Shiga inhibitor	Tb PYK inh	FBPA Giardia inh	RE007 growth inh	CHX counter
CS(=O)(=O)Nc1cccc(-c2ccc3ncnc(NC4CCNCC4)c3c2)c1	·	·	·	–	·	·
CCOC(=O)CCCc1ccc(/C(C)=N/NC(=S)NC)cc1	–	–	–	–	–	–
Cc1ccc2c(c1)c1c(c(=O)n(-c3ccccc3C)c(=O)n1Cc1cccc(F)c1)n2C	·	·	–	·	·	·
COc1ccccc1N1CCN(C(=O)c2cc3c(=O)n(Cc4ccco4)ccc3nc2C)CC1	·	·	–	·	·	·
CCCCCCN(C(=O)CCCCCN1C(=O)NC(c2ccc(-c3ccccc3)cc2)C(C(=O)OCc2ccccc2)=C1C)C(C(=O)NCCCC)c1ccc(O)c(C(=O)OC)c1 (configuration not stated)	–	–	·	–	·	–
Cc1ccccc1NS(=O)(=O)c1ccc(C(=O)NCCCN2CCCC2=O)cc1	·	·	–	·	–	·
O=S1(=O)CC(N2CC=CC2)CN1Cc1ccc(F)cc1 (configuration not stated)	·	·	–	·	–	·
CCN(CC)CCOCCOC(=O)C(CC)(CC)c1ccccc1 (tested in a mixture with another compound)	·	·	–	·	·	·
CC(=O)N[C@H]1[C@H](O[C@@H]2c3ccc(c(Cl)c3)Oc3cc4cc(c3O[C@@H]3O[C@H](CO)[C@@H](O)[C@H](O)C3C)Oc3ccc(cc3Cl)C[C@H]3NC(=O)[C@@H](N)c5ccc(O)c(c5)Oc5cc(O)cc(c5)[C@H](NC3=O)C(=O)N[C@H]4C(=O)N[C@H]3C(=O)N[C@@H]2C(=O)N[C@@H](C(=O)O)c2cc(O)cc(O[C@H]4O[C@H](CO)[C@@H](O)C(O)[C@@H]4O)c2-c2cc3ccc2O)O[C@H](CO)[C@@H](O)[C@@H]1O (some centres not stated)	·	·	–	·	·	·
O=C(NCc1ccccc1)Nc1cccn(Cc2ccccc2F)c1=O	–	–	–	–	–	20
COc1ccccc1Oc1ccc(NC(=O)c2ccccc2C)cc1	–	–	–	–	–	–
CC(=O)N(/N=C1\Sc2ccccc2C1=O)c1cccc(C)c1	–	142	–	–	–	58
Clc1c(-c2ccccc2)nnn1-c1ccccc1	–	105	–	–	–	56
CCOc1ccsc1C(=O)O	–	–	–	–	–	–
Cc1c(C(=O)N/N=C/c2ccccc2)[nH]c2ccc(Cl)cc12	–	40.5	–	–	–	27.2
CCOC(=O)Cn1cnc2c(cnn2-c2ccccc2)c1=O	–	–	–	–	–	21
CCc1ccc(NC(=O)Cn2c(=O)n(Cc3nc(C)no3)c(=O)c3cc4c(cc32)OCO4)cc1	·	·	–	·	·	·
Clc1nc2ccccc2cc1/C=N/Nc1nc2ccccc2[nH]1	–	–	–	–	–	40.8
CCC(=O)N1CCc2cc(S(=O)(=O)NC(C(=O)NCCc3cccc(C)c3)C(C)C)ccc21 (configuration not stated)	·	·	–	·	·	·
CSc1nsc(SCC(=O)Nc2nc3ccccc3s2)n1	–	67.4	–	–	–	29.7
CCCOC1CCCN(C(=O)c2ccc3oc(C(C)C)nc3c2)C1 (configuration not stated)	–	94	–	·	–	38
CCCOc1ccc(/C=N/Nc2ccc(C(=O)O)cc2)c(OCCC)c1	–	121	–	–	–	38
Cc1cc(N)n(-c2ccccn2)n1	–	72.0	–	–	–	17.4
O=c1cc(-c2ccccc2)nc2cc(-c3ccc(Br)cc3)[nH]n12	–	–	–	–	–	–
N#C/C(=C1\CCCN1)c1ccc2ccccc2n1	–	–	–	–	–	–
SMILES	LmPK inhibitor	Shiga inhibitor	Tb PYK inh	FBPA Giardia inh	RE007 growth inh	CHX counter
Cc1nc(-c2ccc(S(=O)(=O)NCc3ccc(OC(C)C)cc3)cc2)co1	·	·	–	·	·	·
Fc1cccc(Cl)c1CSc1nnc(-c2ccncc2)o1	–	57	–	–	–	36
Clc1ccc(-c2csc(-c3ccno3)n2)cc1	–	–	–	–	–	23
COc1ccc(Cc2nnc(Nc3ccc(Cl)cc3)[nH]c2=O)cc1	–	–	–	–	–	18
O=C(Nc1cccc(S(=O)(=O)NC2=NCCC2)c1)c1ccccc1	·	·	–	·	–	·
COc1ccnc(Oc2ccc(C)cc2)c1C#N	–	121	–	–	–	37
CNC(=O)CO/N=C/c1ccc(N(C)C)cc1	–	28.9	–	–	–	21.6
CCOC(=O)c1ccc(-c2ccc3c(c2)CCC3)nc1C	–	93	–	–	–	29
COC(=O)c1ccc(CSc2nc3c(cnn3-c3ccc(C)cc3)c(=O)[nH]2)o1	–	–	–	–	–	–
CCNC(=O)C[C@@H]1CC[C@@H]2NC[C@@H](O)COC[C@H]2O1	·	·	·	·	–	·
O=C(N/N=C/c1ccccc1)c1cc(-c2ccc3c(c2)OCO3)n[nH]1	–	–	–	–	–	14
Cc1nc(NC(=O)COc2ccc(Cl)cc2)sc1C(=O)N(C)C	–	–	·	–	·	–
O=C(Nc1ccc2c(c1)OCCO2)C1CCN(S(=O)(=O)c2cccc3nsnc23)CC1	–	–	–	–	–	–
O=C(NCC(=O)N(c1cnc2ccccc2c1)C(C(=O)NC1CCCC1)c1ccncc1)c1ccco1 (configuration not stated)	–	–	–	–	–	15
CC(=O)N(C)c1ccc(NC(=O)c2ccco2)cc1	–	151.8	–	–	–	29.7
COc1ccc(C(CNC(=O)c2cccc(S(=O)(=O)Nc3cccc(C)c3)c2)N2CCOCC2)cc1 (configuration not stated)	·	·	–	·	–	·
Cc1cc2nc(-c3ccc(SCC(=O)NC(C)C)nc3)[nH]c2cc1C	–	+	·	–	·	45
Cc1nc(-c2ccc3c(c2)OCCCO3)cs1	–	86.7	–	–	–	44.6
COc1cc(C2NC(=O)NC(O)(C(F)(F)F)C2C(=O)c2cccs2)ccc1O (configuration not stated)	–	87	–	–	–	34
O=C(N/N=C/c1cccc(O)c1)c1ccccc1O	?	68.3	–	–	–	49.4
O=c1c(-c2cccc(F)c2)nc2cncnc2n1-c1ccccc1	·	·	–	–	·	·
CC/C(=N\NC(=O)c1ccc2c(c1)OCO2)C12CC3CC(CC(C3)C1)C2	–	57	–	–	–	26
O=C(/C=C/c1ccco1)NC(=S)Nc1cccc(-c2nc3ccccc3s2)c1	·	·	–	·	–	·
NS(=O)(=O)c1ccc(CCNc2ccnc3cc(Cl)ccc23)cc1	–	–	–	–	–	31.7
Cc1cc(C(=O)CSc2nncs2)c(C)n1-c1c(C)n(C)n(-c2ccccc2)c1=O	–	–	–	–	–	–
COc1ccc(N=C2C(=Nc3ccc(OC)cc3)N(c3ccccc3)C(=S)N2C(=O)c2ccc(Cl)cc2)cc1	–	63	·	–	–[3.69 µM]	43
O=C(NC(=S)Nc1ccc(CN2CCCCC2)cc1)c1cc2ccccc2o1	–	–	–	–	–	14
CCOc1ccc2ccccc2c1/C=N/NC(=O)c1cc(C)[nH]n1	–	–	–	–	–	–
COc1cccc(-c2nc(N(C)Cc3ccco3)c3ccccc3n2)c1	·	·	·	–	·	·
CN(C)c1ccc(CNS(=O)(=O)c2ccc3[nH]c4c(c3c2)CCCCC4)cc1	·	·	–	·	·	·
